The structures appear in SMILES notation. Inconclusive results are not listed. Where a call stands in place of a potency, no number is given. The source made the active and inactive calls. The call rests on the fitted dose curve; in most records, active means well fitted curve in the direction sought with a large enough effect; inconclusive means small, poorly fitted or top-dose-only effect, or another doubt; inactive means no such curve, though single readings can be large; an effect the other way counts as inactive or inconclusive.

Chain of D(1A) dopamine receptor (Homo sapiens) (P21728 whole entry, looked up): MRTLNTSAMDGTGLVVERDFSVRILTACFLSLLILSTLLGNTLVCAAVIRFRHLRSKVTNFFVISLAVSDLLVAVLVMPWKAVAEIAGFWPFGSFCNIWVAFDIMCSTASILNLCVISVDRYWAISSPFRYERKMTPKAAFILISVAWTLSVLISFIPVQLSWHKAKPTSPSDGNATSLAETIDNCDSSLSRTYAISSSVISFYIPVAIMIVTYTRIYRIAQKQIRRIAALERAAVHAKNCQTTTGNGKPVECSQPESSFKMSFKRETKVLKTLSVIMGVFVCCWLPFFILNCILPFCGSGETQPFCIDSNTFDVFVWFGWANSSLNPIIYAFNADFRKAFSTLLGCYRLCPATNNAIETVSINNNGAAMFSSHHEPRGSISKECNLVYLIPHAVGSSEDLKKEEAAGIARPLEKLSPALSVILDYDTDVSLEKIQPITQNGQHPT

One assay concerns the target D(1A) dopamine receptor (Homo sapiens) (UniProt P21728). The assay is described as follows: HTS Assay for Allosteric Agonists of the Human D1 Dopamine Receptor: Primary Screen for Agonists (AID 488981). The following applies: Inducible HEK293 T-REx D1 cells, calcium-flux fluorescence, 180 s kinetic; series mostly up to 41.8 µM. In outline: (§1)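 Tetracycline-induced HEK293 Trex D1 cells with forced coupling to calcium, loaded with no-wash calcium dye; kinetic fluorescence read 180 s after compound addition for agonism, then a further 180 s after an EC20 dopamine challenge for potentiation.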
On to `O=C(O)CCC(=O)N1CCCC1C(=O)O` (stereo unspecified), for which the Potency result was “inactive”.
Same read-out and setting: to `C=C(C)C1CC=C(C(=O)O)CC1` (stereo unspecified) belongs “inactive”.
Same read-out and setting: to `NCC(O)C1CCCCCCC1` (stereo unspecified) belongs “inactive”.
The same measure, in the same setting: to `NC(=O)CNCCC(c1ccccc1)c1ccccc1` belongs “inactive”.
As for `COc1ccccc1N1CCN(CCCNc2c(C)c(=O)n(C)c(=O)n2C)CC1`, the Potency result was “inactive”.
For the compound `C[C@@]1(C2CCCC2)Cc2cc(OCC(=O)O)c(Cl)c(Cl)c2C1=O`, the Potency result was “inactive”.
As for `N[C@@H](CS(=O)O)C(=O)O`, the Potency result is “inactive”.
As for `COC(=O)C(C)(N)Cc1ccc(O)cc1` (stereo unspecified), the Potency result is “inactive”.
Same read-out and setting: to `O=C(O)/C(=C/c1c(C(=O)O)[nH]c2cc(Cl)cc(Cl)c12)c1ccccc1` belongs “inactive”; to `Cn1c(=O)[nH]c2ncn(C)c2c1=O`, “inactive”; to `CCCCCCCCCCCCCCCCCCOC[C@H](COP(=O)([O-])OCC[N+](C)(C)C)OC`, “inactive”.
For the compound `O=C(O)/C=C/c1ccc(O)c(O)c1`, the Potency entry was “inactive”.
On the same count and under the same terms, to `N[C@@H](Cc1ccc(O)c(I)c1)C(=O)O` belongs “inactive”.
On the same count and under the same terms, to `NC(=O)c1cc[n+](CC2=C(C(=O)O)N3C(=O)[C@@H](NC(=O)[C@@H](c4ccccc4)S(=O)(=O)[O-])[C@H]3SC2)cc1` belongs “inactive”; to `O=[N+]([O-])c1cccc2cn[nH]c12`, “inactive”.
Still for that read-out and setting: to `c1ccc2nc(C3=NCCN3)ccc2c1` belongs “inactive”; to `COc1ccccc1N1CCN(CCCCNC(=O)c2ccc3ccccc3c2)CC1`, “inactive”.
With `O=c1onc2n1-c1cc(Br)ccc1OC2`, the Potency entry is “inactive”.
Still for that read-out and setting: to `CC(C)NC[C@H](O)COc1ccc(CC(N)=O)cc1` belongs “inactive”.
Still for that read-out and setting: to `NC(N)=NC(N)=Nc1ccccc1` belongs “inactive”; to `C#CCn1c(=O)c2c(ncn2C)n(C)c1=O`, “inactive”; to `O=C(OCCN1CCOCC1)C1(c2ccccc2)CCCCC1`, “inactive”.
`CO/N=C(\C(=O)N[C@@H]1C(=O)N2C(C(=O)O)=C(CSc3nc(=O)c(O)nn3C)CSC12)c1csc(N)n1` (stereo partly specified): the Potency result was “inactive”.
The same measure, in the same setting: to `Nc1ccc(-c2nc3ccc(-c4nc5ccc(N)cc5[nH]4)cc3[nH]2)cc1` belongs “inactive”; to `CCC(=O)N1CCN(C(=O)c2ccccc2)CC1`, “inactive”.
On the same count and under the same terms, to `Nc1ccc(N2C(=O)c3ccccc3C2=O)c(Cl)c1` belongs “inactive”; to `NC(N)=N[C@@H](CCC(=O)O)C(=O)O`, “inactive”; to `CC1CCN(CC[C@H]2CCCN2S(=O)(=O)c2cccc(O)c2)CC1`, “inactive”.
Same read-out and setting: to `Cc1nc(N=Nc2ccc(S(=O)(=O)O)cc2S(=O)(=O)O)c(COP(=O)(O)O)c(C=O)c1O` belongs “inactive”.
Turning to `CC(C)Cn1c(=O)n(C)c(=O)c2[nH]cnc21`, the Potency result was “inactive”.
Same read-out and setting: to `NCCCNCCCCNCCCN` belongs “inactive”; to `CCCCCCCCCC[Si](C)(C)CCC(=O)NC(Cc1ccc(C)cc1)c1ccccc1` (stereo unspecified), “inactive”; to `CNc1ncnc2c1ncn2[C@H]1C[C@H](OP(=O)(O)O)[C@@H](COP(=O)(O)O)O1`, “inactive”.
On the same count and under the same terms, to `NCCS(=O)O` belongs “inactive”; to `N=C(N)SCCN`, “inactive”.
Turning to `NC1(C(=O)O)CC1`, the Potency result was “inactive”.
Same read-out and setting: to `O=C(O)c1cc(=O)cc(C(=O)O)[nH]1` belongs “inactive”.
Turning to `c1ccc(C2CN3CCSC3=N2)cc1` (stereo unspecified), the Potency result is “inactive”.

Another assay has the same target. Kind of assay: HTS Assay for Allosteric Agonists of the Human D1 Dopamine Receptor: Primary Screen for Potentiators (AID 488982). The following applies: HEK293 T-REx D1 inducible cells, calcium flux, kinetic fluorescence; series mostly up to 8.37 µM. In outline:
as §1
On the technique in general: Calcium flux is commonly read through the fluorescence of an indicator in the cells.
Turning to `O=C(O)CCC(=O)N1CCCC1C(=O)O` (stereo unspecified), the Potency result is “inactive”.
The same measure, in the same setting: to `C=C(C)C1CC=C(C(=O)O)CC1` (stereo unspecified) belongs “inactive”; to `NCC(O)C1CCCCCCC1` (stereo unspecified), “inactive”.
On the same count and under the same terms, to `NC(=O)CNCCC(c1ccccc1)c1ccccc1` belongs “inactive”.
The same measure, in the same setting: to `COc1ccccc1N1CCN(CCCNc2c(C)c(=O)n(C)c(=O)n2C)CC1` belongs “inactive”; to `C[C@@]1(C2CCCC2)Cc2cc(OCC(=O)O)c(Cl)c(Cl)c2C1=O`, “inactive”; to `N[C@@H](CS(=O)O)C(=O)O`, “inactive”.
With `COC(=O)C(C)(N)Cc1ccc(O)cc1` (stereo unspecified), the Potency entry was “inactive”.
In the case of `O=C(O)/C(=C/c1c(C(=O)O)[nH]c2cc(Cl)cc(Cl)c12)c1ccccc1`, the Potency entry is “inactive”.
Still for that read-out and setting: to `Cn1c(=O)[nH]c2ncn(C)c2c1=O` belongs “inactive”; to `CCCCCCCCCCCCCCCCCCOC[C@H](COP(=O)([O-])OCC[N+](C)(C)C)OC`, “inactive”.
Same read-out and setting: to `O=C(O)/C=C/c1ccc(O)c(O)c1` belongs “inactive”; to `N[C@@H](Cc1ccc(O)c(I)c1)C(=O)O`, “inactive”.
The same measure, in the same setting: to `NC(=O)c1cc[n+](CC2=C(C(=O)O)N3C(=O)[C@@H](NC(=O)[C@@H](c4ccccc4)S(=O)(=O)[O-])[C@H]3SC2)cc1` belongs “inactive”; to `O=[N+]([O-])c1cccc2cn[nH]c12`, “inactive”; to `c1ccc2nc(C3=NCCN3)ccc2c1`, “inactive”.
For `COc1ccccc1N1CCN(CCCCNC(=O)c2ccc3ccccc3c2)CC1`, the Potency result was “inactive”.
Still for that read-out and setting: to `O=c1onc2n1-c1cc(Br)ccc1OC2` belongs “inactive”; to `CC(C)NC[C@H](O)COc1ccc(CC(N)=O)cc1`, “inactive”; to `NC(N)=NC(N)=Nc1ccccc1`, “inactive”.
Same read-out and setting: to `C#CCn1c(=O)c2c(ncn2C)n(C)c1=O` belongs “inactive”; to `O=C(OCCN1CCOCC1)C1(c2ccccc2)CCCCC1`, “inactive”.
For `CO/N=C(\C(=O)N[C@@H]1C(=O)N2C(C(=O)O)=C(CSc3nc(=O)c(O)nn3C)CSC12)c1csc(N)n1` (stereo partly specified), the Potency entry is “inactive”.
Still for that read-out and setting: to `Nc1ccc(-c2nc3ccc(-c4nc5ccc(N)cc5[nH]4)cc3[nH]2)cc1` belongs “inactive”.
On to `CCC(=O)N1CCN(C(=O)c2ccccc2)CC1`, for which the Potency entry is “inactive”.
Same read-out and setting: to `Nc1ccc(N2C(=O)c3ccccc3C2=O)c(Cl)c1` belongs “inactive”; to `NC(N)=N[C@@H](CCC(=O)O)C(=O)O`, “inactive”.
The same measure, in the same setting: to `CC1CCN(CC[C@H]2CCCN2S(=O)(=O)c2cccc(O)c2)CC1` belongs “inactive”.
Still for that read-out and setting: to `Cc1nc(N=Nc2ccc(S(=O)(=O)O)cc2S(=O)(=O)O)c(COP(=O)(O)O)c(C=O)c1O` belongs “inactive”.
As to `CC(C)Cn1c(=O)n(C)c(=O)c2[nH]cnc21`, the Potency entry is “inactive”.
Take `NCCCNCCCCNCCCN`: the Potency result was “inactive”.
Same read-out and setting: to `CCCCCCCCCC[Si](C)(C)CCC(=O)NC(Cc1ccc(C)cc1)c1ccccc1` (stereo unspecified) belongs “inactive”; to `CNc1ncnc2c1ncn2[C@H]1C[C@H](OP(=O)(O)O)[C@@H](COP(=O)(O)O)O1`, “inactive”.
`NCCS(=O)O`: the Potency entry is “inactive”.
For the compound `N=C(N)SCCN`, the Potency result is “inactive”.
Take `NC1(C(=O)O)CC1`: the Potency entry is “inactive”.
Regarding `O=C(O)c1cc(=O)cc(C(=O)O)[nH]1`, the Potency result is “inactive”.
Same read-out and setting: to `c1ccc(C2CN3CCSC3=N2)cc1` (stereo unspecified) belongs “inactive”.

Values taken from PubChem BioAssay (NCATS).
